Bioassay records from PubChem BioAssay.
TSG101-PTAP inh: TSG101-PTAP interaction inhibition, HIV-1 budding; 44,000 tested, under 10 active; AID 1347069; Potency, µM (top dose mostly 115 µM), most hits filed as inhibitors; Fluorescence polarization, FITC-PTAP peptide/Tsg101, 20 min; Q99816; note: potency is the fitted concentration of half-maximal effect; 0% is about no effect
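FITC-labeled PTAP peptide (50 nM final) binding to Tsg101 binding domain (10 uM final) read by fluorescence polarization after 20 min at r.t. in HEPES pH 7.5 buffer. Actives by CRC class, <25 µM.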
GALC G270D act: raises human GALC G270D mutant activity in cells; P54803; 145M-Twi-hGALC-G270D cells (Twitcher mouse brain line with human GALC G270D), HMU-beta-Gal fluorescence, 48 h; Potency, µM (series often up to 57.5 µM), actives largely listed as activators; actives 0.1% (n = 45,000); AID 1159614; note: potency is the fitted concentration of half-maximal effect; 0% is about no effect; nearly all actives have a fitted effect of over 65% in size
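Mutant human GALC (G270D), stably expressed in a Twitcher mouse brain cell line lacking endogenous GALC, is measured in live-treated cells via 6-hexadecanoylamino-4-methylumbelliferyl-β-galactoside hydrolysis (0.1 mM final, pH 5.2) with fluorescent detection.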
GALK inh: GALK (human) enzyme inhibition; 44,000 tested, under 10 active; P51570; recombinant GALK, Kinase-Glo ATP luminescence, 1 h; Potency, µM (series often up to 57.5 µM), without a hit: at the highest dose activity, negative = inhibition, hits mostly inhibitors; AID 1347072;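 note: plate controls were full GALK reaction for no effect and reaction lacking GALK for full effect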
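Compounds were pinned into ATP buffer, then GALK-galactose mix was added (final 5 nM enzyme, 35 uM ATP, 100 uM galactose, pH 8.0). After 1 h at room temperature, Kinase-Glo Plus was added and luminescence read.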
NTMT1 inhibitor: blocks human N-terminal methyltransferase 1 activity | NTMT1 MTase-Glo SAH luminescence, purified enzyme | AID 1645870 | actives 2.5% (n = 59,000) | Potency, µM (highest dose often 114 µM), inactives show top-dose activity change, negative = inhibition, actives largely listed as inhibitors;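 note: potency is the fitted concentration of half-maximal effect; plate controls were DMSO vehicle for no effect and no enzyme for full effect; nearly all actives have a fitted effect of over 65% in size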
Target sequence (Q9BV86 whole entry, looked up): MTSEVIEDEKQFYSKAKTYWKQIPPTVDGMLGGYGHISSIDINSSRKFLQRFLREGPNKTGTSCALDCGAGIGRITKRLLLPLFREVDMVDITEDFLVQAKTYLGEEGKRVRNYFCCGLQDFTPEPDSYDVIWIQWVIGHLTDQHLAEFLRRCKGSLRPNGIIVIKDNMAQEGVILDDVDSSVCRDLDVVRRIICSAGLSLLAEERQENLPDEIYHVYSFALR
DRV1 agonist: agonists of human resolvin D1 receptor DRV1 (GPR32); activation, % at 76.9 µM; CHO-K1 GPR32 beta-arrestin PathHunter luminescence, 90 min; zero percent set by DMSO-only wells; O75388; actives 2.5% (n = 48,000);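 active = activation of at least 60% and not above a set upper limit, about 1 call in 100 departs from these limits; inconclusive = activation of 40% to 60%, or above that upper limit; inactive = activation under 40%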; note: 0% is about no effect
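Luminescent readout of beta-Gal complementation quantifies ligand-induced beta-arrestin association with GPR32 in CHO-K1 cells; 90 min compound incubation at 37 °C, detection 1 h at room temperature.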
B2AR arrestin ag: beta-arrestin recruitment by human beta2-adrenergic receptor ligands; P07550; HTLA Tango cells, beta-arrestin recruitment, luciferase luminescence, 18 h; Potency, µM (top dose mostly 46.1 µM), actives largely listed as activators; 44,000 tested, under 10 active; AID 1347077;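 note: potency is the fitted concentration of half-maximal effect; 0% = DMSO and full agonism = EC100 isoproterenol or metaproterenol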
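Ligand-induced beta-arrestin recruitment to recombinant beta2-AR is measured via a tTA-driven luciferase reporter in Tango cells after 18 hr compound exposure at 37 degrees C. Concentrations span up to 46 microM.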
Sfp qHTS opt: inhibitors of Bacillus subtilis Sfp PPTase, optimization followup; shares compounds with NTMT1 inhibitor; purified Sfp PPTase enzyme activity, qHTS; Potency, µM (series often up to 114 µM), inactives show at the top dose activity change, negative = inhibition, actives largely listed as inhibitors; actives 78% (n = 230)
HM489 growth: B. subtilis HM489 growth inhibition | Potency, µM (highest dose often 114 µM), inactives show top-dose activity change, negative = inhibition, most hits filed as inhibitors | B. subtilis HM489 (acpS-) growth, BacTiter-Glo, 5 h | actives 50% (n = 220) | shares compounds with NTMT1 inhibitor
Sfp gel opt: inhibitors of Bacillus subtilis Sfp PPTase, gel-based followup | shares compounds with NTMT1 inhibitor | purified Sfp PPTase, gel-based product detection | Potency, µM (highest dose often 250 µM), without a hit: at the highest dose activity change, negative = inhibition, usual class: inhibitors | actives 54% (n = 220) | AID 540355
Sfp inh gel: confirmation of Bacillus subtilis Sfp PPTase inhibitors. purified Sfp PPTase, gel-based product detection. shares compounds with NTMT1 inhibitor. Potency, µM (doses to about 250 µM), inactives show at the highest dose activity change, negative = inhibition, hits mostly inhibitors. actives 90% (n = 45). AID 602362
Sfp inh SAR2: Sfp phosphopantetheinyl transferase inhibition, SAR round 2; shares compounds with NTMT1 inhibitor; purified Sfp enzyme, PPTase activity, qHTS; Potency, µM (doses to about 57.1 µM), for the others: at the highest dose activity change, negative = inhibition, most hits filed as inhibitors; actives 87% (n = 230); AID 602370
hGST ctr: inhibits hGST A1-1 in Sfp inhibitor counter-screen | Potency, µM (titrated, usually from 114 µM), for the others: at the highest dose activity change, negative = inhibition, usual class: inhibitors | AID 602391 | 55 tested, under 10 active | hGST A1-1 enzyme activity counter-screen, qHTS | shares compounds with NTMT1 inhibitor
HSD17B4 inh: inhibits human HSD17B4, off-target for HPGD inhibitors | Potency, µM (series often up to 57.1 µM), for inactives: at the top dose activity change, negative = inhibition, usual class: inhibitors | purified HSD17B4, estradiol/NAD+, NADH fluorescence | actives 10% (n = 230) | AID 743187 | shares compounds with NTMT1 inhibitor
ALDH1A1 inh: inhibits human ALDH1A1, off-target for HPGD inhibitors | recombinant ALDH1A1, NADH fluorescence, propionaldehyde/NAD+ | Potency, µM (series often up to 57.1 µM), for inactives: at the top dose activity change, negative = inhibition, usual class: inhibitors | shares compounds with NTMT1 inhibitor | actives 93% (n = 230) | AID 743195
NNMT counter: counter-screen for NTMT1 inhibitors: human NNMT inhibition. shares compounds with NTMT1 inhibitor. NNMT MTase-Glo luminescence, SAH detection. Potency, µM (titrated, usually from 57.1 µM), for the others: at the highest dose activity, negative = inhibition, most hits filed as inhibitors. actives 10% (n = 120). AID 1645878
Target sequence (P40261 whole entry, looked up): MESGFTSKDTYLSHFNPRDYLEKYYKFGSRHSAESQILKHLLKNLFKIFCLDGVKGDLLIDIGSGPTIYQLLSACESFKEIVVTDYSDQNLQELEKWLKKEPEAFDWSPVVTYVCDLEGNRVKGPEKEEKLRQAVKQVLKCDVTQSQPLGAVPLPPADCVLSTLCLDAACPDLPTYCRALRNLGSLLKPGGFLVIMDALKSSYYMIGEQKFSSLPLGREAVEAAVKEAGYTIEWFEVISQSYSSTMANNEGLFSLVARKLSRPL
* hit, by the source's call; i = inactive; ? = inconclusive; . = no result shown; [ ] = remark or other dose. The list is not random: actives were taken first. Their share in the collection is about 3.6%. Unless noted, calls come from the whole dose curve; as a rule, active = well fitted curve in the direction sought with a large enough effect; inconclusive = small, poorly fitted or top-dose-only effect, or another doubt; inactive = no such curve, though single readings can be large; an effect the other way counts as inactive or inconclusive.

SMILES | TSG101-PTAP inh | GALC G270D act | GALK inh | NTMT1 inhibitor | DRV1 agonist | B2AR arrestin ag | Sfp qHTS opt | HM489 growth | Sfp gel opt | Sfp inh SAR2 | HSD17B4 inh | ALDH1A1 inh | others
COc1cccc(-c2cn(-c3ccc(CCN4CCC(O)CC4)cc3)c3ncnc(N)c23)c1 | . | . | . | 13µM* | . | . | . | . | . | . | . | . | NNMT counter=?
COc1cccc(NC(=S)N2CCN(c3ccc4ccccc4n3)CC2)n1 | . | . | . | -24%[57.5 µM] | . | . | 47µM* | ? | -70% | 36µM* | 27µM* | 24µM*
C[C@@H]1C(=O)OC2[C@H](O)[C@]34[C@H]5C[C@@H](C(C)(C)C)[C@]36[C@@H](OC(=O)[C@@H]6O)O[C@@]4(C(=O)O5)[C@]21O (stereo partly drawn) | . | . | . | 16% | . | . | . | . | . | . | . | .
Cc1nc(CN(C)c2ncnc3ccc(-c4ccc5[nH]ncc5c4)cc23)cs1 | . | . | . | . | . | . | 35%[57.1 µM] | . | . | 21% | 22µM* | 15µM* | Sfp inh gel=-7%;hGST ctr=?
Fc1cccc(CN2CCc3nc(Nc4ccc5c(c4)OCCO5)ncc3C2)c1F | i | i | -3% | 0% | -2 | i | . | . | . | . | . | .
Cc1oc2ccc(O)c(CN3CCN(C)CC3)c2c1C(=O)Nc1ccc(C(C)C)cc1 | i | . | 4% | . | -7 | i | . | . | . | . | . | .
CCCCC(=O)Nc1cc(-c2nc3ccccc3o2)ccc1OC | i | i | -1% | 3% | 12 | i | . | . | . | . | . | .
Cc1noc(C)c1-c1ccc2ncnc(NCc3ccc(F)cc3)c2c1 | . | . | . | 11% | . | . | . | . | . | . | . | .
Cc1ccnc(NC(=S)N2CC3CN(c4ncc(C(F)(F)F)cc4Cl)CC3C2)c1 (stereo not drawn) | . | . | . | ? | . | . | 0.58µM* | . | . | 1.3µM* | -2% | 0.38µM* | hGST ctr=-3%
